The values that follow come from PubChem BioAssay (NCI).

This is part of a sample that, as a whole, favours compounds with a hit. Of some 83,000 tested, about 20% had one in any assay.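 Plates (96-well) were seeded with cells, treated with compound at one concentration, and incubated for 48 hours before percent growth was determined.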 Unmarked numbers belong to inactive results. Active and inactive are the calls of the source.

This experiment has as its system SW-620 colon. Description: NCI-60 one-dose screen, 48 h (100 = growth as untreated, 0 = no growth, -100 = all killed). The conditions noted are these: 10 µM unless noted. On the procedure:
Growth inhibition of the SW-620 human tumor cell line is measured as a screen for anti-cancer activity. Cells are grown in 96 well plates and exposed to the test compound for 48 hours. Compounds are tested at a single concentration, which is 10^-5 M for most compounds. The reported endpoint is percent growth (GI% or GIPRCNT), where numbers from 0 - 100% represent growth inhibition, and numbers from -100% - 0 represent cell death. For example, a value of 40 represents 60% growth inhibition. A value of 0 means no net growth occurred over the course of the experiment. A value of -40 indicates 40% of cells at the beginning of the experiment died by the end of the experiment. A value of -100 means all cells are dead at the end of the experiment.
NCI-60 Human Tumor Cell Lines Screen was performed using the standard one-dose NCI protocol, which is described in more detail at https://dtp.cancer.gov/discovery_development/nci-60/default.htm.
Compounds with GIPRCNT values below 10 were considered active. Activity score was based on GIPRCNT using the following formula: […]
Score is 0 for GIPRCNT values of 100 or above, 50 for GIPRCNT values of 0, and 100 for GIPRCNT values of -100.
As to `CCOC(=O)c1c(C=O)nc2ccccc2c1/C=C/c1ccc(Cl)cc1`, the growth was 103%. The same measure for `c1ccc(-c2ccc(-c3nc4ccccc4[nH]3)cc2)cc1`: 101%. The same measure for `CCN1C(=O)N(c2ccccc2)C2Nn3c(s/c(=C4\C(=O)N(C(C)C)c5ccccc54)c3=O)=NC21` (stereo not given): 98.7%; for `CCOC(=O)c1cnc2c(C)cccc2c1Nc1ccc(C(C)=O)cc1`: -62.2% (active); for `Cc1cc2c(c(C)c1Cl)C(=O)/C(=C/c1cccc([N+](=O)[O-])c1)O2`: 104%. The figure for `O=C(NCc1ccccc1)C1CN(c2ccc(Cl)cc2)N(c2ccc(Cl)cc2)C1=O` (stereo not given) is 60.8%. Turning to `CC(C)C[C@H](C(=O)N[C@@H](C)C(N)=O)N1CC=CCN(O)S1(=O)=O`, the growth is 103% [5 µM]. In the case of `Fc1cccc(COc2ccc(Nc3ncnc4onc(-c5ccccc5)c34)cc2)c1`, the growth is 19.8%. As to `O=c1oc2ccc(I)cc2c(=O)n1-c1ccc(Br)cc1F`, the growth is 8.98% (active). The same measure for `O=C(Nc1ccc(Br)cc1F)c1cc(I)ccc1O`: 14.1%. The figure for `COc1cc(/C=C2\CCC/C(=C\c3cc(CN4CCOCC4)c(O)c(OC)c3)C2=O)cc(CN2CCOCC2)c1O` is 31.1%. On to `COc1ccc(/C=C/C(=O)c2ccc(Nc3nc(NCCO)nc(Nc4ccc(Cl)cc4)n3)cc2)cc1`, for which the growth is 91.1%. The figure for `CCN(CC)CCNC(=O)C(Cl)=C1C(Cl)=C(Cl)C(Cl)=C1Cl` is 34.7%. The figure for `COCCN(C(=O)Cc1cccs1)C(C(=O)NCc1ccc(OC)cc1)c1ccc(C(C)C)cc1` (stereo not given) is 85.3%; for `C=C(C)CCC(C)N1CCC(N2CCC(C(=O)NCCc3ccccc3)CC2)CC1` (stereo not given) it is 45.2%.

`O=c1oc2ccc(I)cc2c(=O)n1-c1ccc(I)cc1F`: the growth was 8.02% (active).

Consider `Cc1ccc(NC2=CC(=O)C(=O)c3ccccc32)c(C)c1`, for which the growth was 34.9%. The figure for `C#CCn1cc(C=C2C(=O)NC(=O)NC2=O)c2cc(Cl)ccc21` is 97.7%. The same measure for `O=C(CCN1C(=O)c2ccccc2C1=O)Nc1ccc(Cl)cc1`: 103%. The same measure for `COc1ccc(-c2c(-c3ccc(OC)c(O)c3)cnc3ncnn23)cc1`: 99.1%; for `Clc1ccc(COc2ccc(Nc3ncnc4onc(-c5ccccc5)c34)cc2)cc1`: 68.1%; for `COC(=O)C1=Nc2ccc(F)cc2/C1=C/c1sc(=S)[nH]c1O`: 22.6%.

On to `CC(=O)c1ccc(NC(=O)Nc2ccc(S(=O)(=O)Nc3ccc(Cl)nn3)cc2)cc1`, for which the growth is 104%. As for `O=C(/C=C/c1ccc(C(F)(F)F)cc1)c1ccc(Nc2nc(NCCO)nc(Nc3ccc(Cl)cc3)n2)cc1`, the growth was 0.404% (active). As for `COc1ccc(Cn2c(Br)c3c(c2Br)-c2nc(NC(=O)c4ccc(OC)cc4)sc2CC3)cc1`, the growth is 84%. Take `CCCC(c1nnnn1C1CCCCC1)N1CCN(C(=O)c2ccco2)CC1` (stereo not given): the growth was 22.4%. `CCOc1cc2c(cc1OCC)C(c1cc(C)c(O)c(C)c1)NCC2` (stereo not given): the growth was 100%. The same measure for `COc1cc(C2C(C#N)=C(N)OC3=C2C(=O)c2ccccc2C3=O)cc(OC)c1OC` (stereo not given): 21.5%. The figure for `Cc1c(-c2csc(-n3nc(C(F)(F)F)cc3C(F)(F)F)n2)no[n+]1[O-]` is 104%; for `O=C(CCc1nnc2sc(-c3ccc(Cl)cc3Cl)nn12)c1nc2ncccc2[nH]1` it is -30.4% (active); for `CCOc1cccc(/C=N\Nc2nc(=O)cc(C(=O)OC)s2)c1O` it is 79.3%. The same measure for `Nc1ccc(-c2nc3cc(Oc4ccc(Oc5ccc6[nH]c(-c7ccc(N)cc7)nc6c5)cc4)ccc3[nH]2)cc1`: 98.4%; for `O=C1CCC(N2C(=O)c3cccc(NCCCCCCOc4ccc(Nc5nccc(Nc6ccccc6)n5)cc4)c3C2=O)C(=O)N1` (stereo not given): 91%.

`Nc1nonc1-n1nncc1-c1cccnc1`: the growth is 111%.

For `CCN(CC)CCCNc1ccnc2cc3ccccc3cc12`, the growth was 83%.

As to `COC(=O)/C(CCC=C(C)C)=C1\[C@@H](OC(C)=O)C[C@@]2(C)[C@H]1C[C@@H](O)[C@H]1[C@@]3(C)CC[C@H](NCCO)[C@@H](C)[C@@H]3CC[C@@]12C`, the growth was 97%. The same measure for `Nc1ccc(-c2nn3c(CCC(=O)c4nc5ncccc5[nH]4)nnc3s2)c(O)c1`: 90.1%; for `O=C(NCc1ccco1)C1CN(c2ccc(Cl)cc2)N(c2ccc(Cl)cc2)C1=O` (stereo not given): 28.6%. As to `COc1cc(CNC(=O)c2ccsc2Nc2ccnc(C(F)(F)F)c2)ccc1O`, the growth was 100%. The figure for `COc1ccc(Cn2c(Br)c3c(c2-c2cc(OC)c(OC)c(OC)c2)CCc2sc(NC(=O)c4ccc(OC)cc4)nc2-3)cc1` is 96.2%.
